Laboratory results reported in PubChem BioAssay AID588664 (The Scripps Research Institute Molecular Screening Center, 2011).
In all, about 360,000 compounds went through this assay and about 1,400 (0.39%) were called active. The full list was thinned out, with actives kept by preference. Values without a mark were called inactive. No stated cut-off is given here; in the data, active means inhibition above about 5% (passing the limit was not always enough); inactive means the rest.

target: Tyrosine-protein kinase ABL1 (Homo sapiens) + Ras and Rab interactor 1 (Homo sapiens) (UniProt P00519+Q13671); assay: inhibitors of Rin1-Abl protein binding, primary screen, biochemical, TR-FRET (AID 588664); conditions: at 7.35 µM, active compounds read high
Sequence (P00519 whole entry, looked up): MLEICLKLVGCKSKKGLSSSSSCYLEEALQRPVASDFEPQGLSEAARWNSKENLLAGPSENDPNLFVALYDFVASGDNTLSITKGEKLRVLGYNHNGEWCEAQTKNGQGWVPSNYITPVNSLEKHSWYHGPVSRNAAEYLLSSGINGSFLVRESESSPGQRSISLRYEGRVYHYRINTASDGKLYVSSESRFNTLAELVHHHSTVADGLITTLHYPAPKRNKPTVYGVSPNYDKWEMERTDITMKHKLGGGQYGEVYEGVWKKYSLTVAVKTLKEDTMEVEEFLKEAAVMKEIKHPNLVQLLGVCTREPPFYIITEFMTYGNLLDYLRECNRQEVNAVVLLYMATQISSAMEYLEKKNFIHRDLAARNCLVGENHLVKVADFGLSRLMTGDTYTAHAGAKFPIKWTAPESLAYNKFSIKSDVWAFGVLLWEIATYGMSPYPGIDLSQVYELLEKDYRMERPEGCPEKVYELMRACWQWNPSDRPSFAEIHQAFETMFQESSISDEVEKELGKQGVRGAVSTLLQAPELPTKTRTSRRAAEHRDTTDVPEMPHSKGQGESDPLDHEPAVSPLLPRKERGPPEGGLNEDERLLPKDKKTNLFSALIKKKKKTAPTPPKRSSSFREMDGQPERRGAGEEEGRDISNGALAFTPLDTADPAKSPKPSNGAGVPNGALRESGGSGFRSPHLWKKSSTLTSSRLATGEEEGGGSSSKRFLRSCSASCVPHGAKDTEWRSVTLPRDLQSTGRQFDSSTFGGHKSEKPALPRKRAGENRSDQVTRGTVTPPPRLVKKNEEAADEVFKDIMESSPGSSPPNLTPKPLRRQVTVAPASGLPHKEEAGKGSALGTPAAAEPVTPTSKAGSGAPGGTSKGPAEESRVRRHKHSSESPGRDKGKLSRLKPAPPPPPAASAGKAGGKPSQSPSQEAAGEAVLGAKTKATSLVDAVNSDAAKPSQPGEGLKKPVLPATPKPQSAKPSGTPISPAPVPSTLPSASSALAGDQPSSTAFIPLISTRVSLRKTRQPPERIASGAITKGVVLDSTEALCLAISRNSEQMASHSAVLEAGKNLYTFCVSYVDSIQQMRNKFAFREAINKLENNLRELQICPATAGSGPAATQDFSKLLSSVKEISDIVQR
Sequence (Q13671 whole entry, looked up): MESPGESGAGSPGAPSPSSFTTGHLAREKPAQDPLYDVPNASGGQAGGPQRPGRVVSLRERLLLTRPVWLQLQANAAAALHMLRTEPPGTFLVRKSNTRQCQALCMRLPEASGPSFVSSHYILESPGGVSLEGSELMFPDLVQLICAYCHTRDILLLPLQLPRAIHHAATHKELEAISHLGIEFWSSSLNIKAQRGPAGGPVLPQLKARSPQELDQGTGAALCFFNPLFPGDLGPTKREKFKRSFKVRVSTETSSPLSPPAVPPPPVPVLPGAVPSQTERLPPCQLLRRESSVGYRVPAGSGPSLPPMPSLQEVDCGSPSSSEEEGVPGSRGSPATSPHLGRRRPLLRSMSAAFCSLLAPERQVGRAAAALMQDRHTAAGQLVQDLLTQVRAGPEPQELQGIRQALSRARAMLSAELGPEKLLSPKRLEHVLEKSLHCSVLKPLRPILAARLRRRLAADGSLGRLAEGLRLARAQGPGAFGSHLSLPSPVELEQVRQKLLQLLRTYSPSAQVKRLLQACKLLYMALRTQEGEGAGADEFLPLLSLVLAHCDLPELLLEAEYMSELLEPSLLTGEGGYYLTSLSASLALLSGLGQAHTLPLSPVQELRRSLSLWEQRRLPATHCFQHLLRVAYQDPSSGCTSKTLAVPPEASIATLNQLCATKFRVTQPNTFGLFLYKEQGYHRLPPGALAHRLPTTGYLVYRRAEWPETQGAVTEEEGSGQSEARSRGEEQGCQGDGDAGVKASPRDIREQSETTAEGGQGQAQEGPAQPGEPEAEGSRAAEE

| SMILES | inhibition |
| --- | --- |
| OCC[C@H]1C[C@@H](O)[C@H](O)[C@@]2(OCCc3ccccc32)O1 | 1.02% |
| Cc1noc(C)c1COC(=O)c1cc2ccccc2cc1O | 1.08% |
| COc1cc(CNc2ncnc3c2ncn3[C@H]2CN(Cc3cccs3)C[C@@H](CO)O2)cc(OC)c1OC | 3.5% |
| Cc1ccc(C)c(NC(=O)CN(C)C(=O)COc2ccc3ccccc3c2)c1 | 0.05% |
| Cc1sc2ncn(CC(=O)NCCN(C)C)c(=O)c2c1S(=O)(=O)N1CCC(C)CC1 | -2.5% |
| CN(C(=O)c1cccc(NC(=O)Cc2ccc(NC(=O)C3CCN(C(=O)C4CCCCC4)CC3)cc2)c1)C1CCC1 | 0.86% |
| O=C(CNCc1ccco1)Nc1cc(S(=O)(=O)N2CCOCC2)ccc1N1CCCC1 | 5.51% (active) |
| O=C(c1ccc(NS(=O)(=O)c2ccc3[nH]c(=O)[nH]c3c2)cc1)N1CCCCC1 | 2.64% |
| COc1ccc([N+](=O)[O-])cc1NC(=O)COC(=O)/C=C/c1ccco1 | -3.75% |
| O=c1c2ccccc2ccc2ccc(P(=O)(O)O)cc12 | 0.55% |
| CCOc1ccc(CNC(=O)C2CCCN(c3nnc(C)c4c(C)n(-c5ccccc5)nc34)C2)cc1 (stereo unspecified) | 20.2% (active) |
| CC(C)Cn1cnc2c1c(=O)n(CC(O)c1ccccc1)c(=O)n2CC(C)C (stereo unspecified) | 2.26% |
| CCOC1CCCCC1NS(=O)(=O)c1ccc(Cl)cc1 (stereo unspecified) | -1.9% |
| CC1=C[C@H]2Cc3cc(C)cc(C)c3S(=O)(=O)[C@@H]2C=C1 | 3.36% |
| CCOC(=O)c1c(NC(=O)CN2C(=O)NC3(CCC(C)CC3)C2=O)sc(C)c1CC (stereo unspecified) | 0.02% |
| CN(C(=O)c1cccc(NC(=O)Cc2cccc(NC(=O)C3CCCN(C(=O)C4CC4)C3)c2)c1)C1CCC1 (stereo unspecified) | 1.65% |
| COc1cc2c(cc1O)C(SC)=NC(C)(C)C2 | 2.88% |
| CCNS(=O)(=O)c1ccc(NC(=O)c2cncc(Br)c2)cc1 | -2.97% |
| COCCNc1ncnc2c1ncn2[C@H]1CN(Cc2ccc(OC)cc2)C[C@@H](CO)O1 | -1.27% |
| Oc1c(C(c2ccccn2)N2CCOCC2)ccc2cccnc12 (stereo unspecified) | 27% (active) |
| Cc1cc(=O)oc2cc(OCC(=O)N3CCN(c4ccc(F)cc4)CC3)c(Cl)cc12 | -4.94% |
| Nc1cc(=O)c2[nH]cnc2[nH]1 | 16.4% (active) |
| Cc1cc(-c2ccc(C)c(S(=O)(=O)NC(C)Cc3ccco3)c2)on1 (stereo unspecified) | 4.85% |

| SMILES | inhibition |
| --- | --- |
| CCC(C)C(=O)Nc1ccccc1N1CCN(c2ccc(F)cc2)CC1 (stereo unspecified) | 1.3% |
| NC(=O)c1ccc(CN2CCC(Cc3ccccc3)CC2)cc1 | 1.83% |
| COc1ccc(C)cc1NC(=S)N1CCOCC1 | -0.53% |
| C=C(Br)Cn1c(CCCC)nc2ccccc21 | -1.26% |
| Cc1cc(NC(=O)CSCc2ccccc2C)no1 | -2.34% |
| CC(=O)Nc1ccc(CN2CCC(Oc3ccc(C(=O)N4CCCC4)cc3)CC2)cc1 | 7.35% (active) |
| Cc1c(C(=O)Nc2ccccc2)sc2nc3n(c(=O)c12)CCCCC3 | -0.6% |
| CCOc1ccc(NC(=O)CC2NCCNC2=O)cc1 (stereo unspecified) | 0.97% |
| Cc1ccc(-n2c(SCC(=O)NCc3ccc4c(c3)OCO4)nnc2-c2cccnc2)c(C)c1 | 8.97% (active) |
| C=CCn1c(SCC(=O)CC(=O)OCC)nc2cc(C(=O)N3CCC(C(N)=O)CC3)ccc2c1=O | -1.96% |
| O=C(Nc1ccc2c(c1)[C@@H]1C[C@@H](CC(=O)N3CCCCC3)O[C@@H](CO)[C@@H]1O2)NC1CCCCC1 | 2.19% |
| O=c1cc(CO)oc(CN2CCC(Cc3ccccc3)CC2)c1O | 30.9% (active) |
| Cc1cccc(C)c1NC(=O)CSc1nnc(-c2ccccc2)n1Cc1ccc2c(c1)OCO2 | 8.78% |
| Cc1c(NC(=O)C(C)OC(=O)c2ccccc2O)c(=O)n(-c2ccccc2)n1C (stereo unspecified) | -1.15% |
| CC(=O)c1ccc(NC(=O)c2sc3nc4n(c(=O)c3c2C)CCCCC4)cc1 | 0.85% |
| C[C@@H]1CN([C@H](C)CO)S(=O)(=O)c2ccc(C#C[C@@H](C)O)cc2O[C@@H]1CN(C)Cc1ccc(-c2ccccc2)cc1 | 36.5% (active) |
| C#CCOCCOCCOCCNc1nc(N2CCN(C(=O)C(Cc3ccc(O)cc3)n3cc(C(N)CC(C)C)nn3)CC2)nc(N2CCN(C(=O)C(Cc3ccc(O)cc3)n3cc(C(N)C(C)CC)nn3)CC2)n1 (stereo unspecified) | 14.3% (active) |
| Cc1ccccc1-c1ccc2c(c1)O[C@@H](CN(C)Cc1ccc(C(=O)O)cc1)[C@@H](C)CN([C@H](C)CO)S2(=O)=O | 1.11% |
| CC(OC(=O)c1ccccc1NCCO)C(=O)Nc1ccnn1C(C)C (stereo unspecified) | 44.6% (active) |
| O=S1(=O)CC(N2CCN(c3ccccn3)CC2)CN1Cc1ccc(F)cc1 (stereo unspecified) | 1.04% |
| Cc1ccc(S(=O)(=O)CCC(=O)OCC(=O)N(C)C2CCS(=O)(=O)C2)cc1 (stereo unspecified) | 6.74% |
| C=CCNC(=O)c1ccccc1NC(=O)c1ccc(Cl)c(S(=O)(=O)Nc2cccc(C)c2C)c1 | 3.96% |
| CCCn1c(N)c(C(=O)CSc2nnc(-c3cccnc3)n2-c2ccc(C)cc2C)c(=O)[nH]c1=O | 12.2% (active) |

| SMILES | inhibition |
| --- | --- |
| CCOc1ccc(-n2c(SCC(=O)NC3CCS(=O)(=O)C3)nnc2-c2cccnc2)cc1 (stereo unspecified) | 5.73% (active) |
| C[C@@H]1CN([C@@H](C)CO)C(=O)CCCn2nncc2CO[C@H]1CN(C)C(=O)Nc1ccc(C(F)(F)F)cc1 | -1.77% |
| Cc1ccc(S(=O)(=O)C2(S(=O)(=O)c3ccc(C)cc3)CCCC2)cc1 | 1.29% |
| O=C(c1cn(-c2ccccc2)nc1-c1cc2ccccc2oc1=O)N1CCOCC1 | 8.23% (active) |
| Cc1noc(C)c1-c1nc(CSc2ccc(Cl)cc2)no1 | -1.19% |
| COCCNC(=O)Nc1ccc2nc(-c3ccco3)c(-c3ccco3)nc2c1 | 8.86% (active) |
| C[C@@H](NC(=O)[C@@H]1Cc2ccccc2CN1)C(=O)NC1CCCC1 | 0.01% |
| CCCCCN(C(=O)CCC(=O)OCCOc1ccc(OC)cc1)c1c(N)n(CCCC)c(=O)[nH]c1=O | 1.88% |
| CCOc1ccc(S(=O)(=O)N2CCCCC2)cc1NC(=O)CN1CCCC1c1cccs1 (stereo unspecified) | 8.67% (active) |
| COc1ccccc1C(=O)COC(=O)CSCC(=O)Nc1cc(C)on1 | -2.09% |
| CC(CCO)Nc1nc2c([nH]1)c(=O)n(C)c(=O)n2C (stereo unspecified) | 7.16% (active) |
| O=C(COc1ccc(S(=O)(=O)NCc2ccccc2)cc1)N1CCOCC1 | -6.66% |
| COc1cccc(COC(=O)C2CCN(S(=O)(=O)c3ccc(Cl)cc3)CC2)c1OC | 3.29% |
| CN(C)C=NC(=O)c1cccn1-c1ncc(C(F)(F)F)cc1Cl | 1.65% |
| COc1ccc2c(c1)c(=O)c(C(=O)c1ccc(Cl)cc1)cn2CC(=O)Nc1ccc(F)cc1 | -3.04% |
| CCc1cc2c(NC(Cc3ccccc3)C(=O)O)ncnc2s1 (stereo unspecified) | -0.92% |
| O=C(NC(c1ccc(Cl)cc1)c1cnccn1)C1CCN(Cc2ccc(Cl)cc2)CC1 (stereo unspecified) | -1.67% |
| CCc1ccc(CNC(=O)C2CCCN(c3nc4ccccc4o3)C2)cc1 (stereo unspecified) | 1.27% |
| NS(=O)(=O)c1ccc(CCNC(=S)Nc2ccc(S(N)(=O)=O)cc2)cc1 | -1.51% |
| Cn1c(=O)cc(SCC(=O)N2CCCC2)c2cc(Cl)ccc21 | -25.5% |
| CNS(=O)(=O)c1ccc(NC(=O)Nc2ccc3c(c2)OCO3)cc1 | -0.38% |
| Cc1ccc(C(=O)CSc2nc3ccccc3c(=O)n2N)o1 | -0.26% |
| CCn1c(SCC(=O)Nc2ccc(OC)c(OC)c2)nnc1-c1c[nH]c2ccccc12 | 3.38% |

| SMILES | inhibition |
| --- | --- |
| Cc1cc(=O)n2nc(N3CCCC(C(=O)N4CCN(C)CC4)C3)sc2n1 (stereo unspecified) | 1.05% |
| COc1ccc(NC(=O)C(C)N2c3cccc4cccc(c34)S2(=O)=O)c(OC)c1 (stereo unspecified) | 0.54% |
| Cc1nn(C)cc1S(=O)(=O)N1CCN(c2ccc(F)cc2)CC1 | 1.17% |
| CSc1ncnc2c1ncn2CCCNCC1CCCCC1 | -2.89% |
| COc1cccc(N2C(=O)C3CCCN3C2c2ccc(F)cc2)c1 (stereo unspecified) | 1.17% |
| CN(C)c1ccc(/C=N/NC(=O)C(O)c2ccc(Br)cc2)cc1 (stereo unspecified) | 0.79% |
| CCN(CC)S(=O)(=O)c1ccc(N(C)Cc2ccc(C(F)(F)F)cc2)nc1 | 0.97% |
| O=C(c1ccc(OC2CCN(C/C=C/c3ccc(F)cc3)CC2)cc1)N1CCCCC1 | 4.14% |
| COc1ccc(NC(=O)CSc2nnc(-c3ccccc3F)n2C2CC2)cc1S(N)(=O)=O | -3.31% |
| Nc1nc2cc(Cl)ccc2n1N | -1.62% |
| CC(OC(=O)/C=C/c1ccccc1)C(=O)Nc1ccc(C(N)=O)cc1 (stereo unspecified) | 1.19% |
| CCCC(=O)C1=C(N(C)c2ccccc2)CC(C)(C)C(C(=O)OC)C1=O (stereo unspecified) | 0.08% |
| COCCNC(=O)COc1ccc(N(C)S(=O)(=O)c2ccc3ccccc3c2)cc1 | 1.04% |
| Cc1cccc(C)c1NC(=O)CNC(=O)c1ccc2c(c1)OCCO2 | 1.15% |
| Oc1cccc2cc(-c3ccncc3)cnc12 | 13.3% (active) |
| C=CCn1c2ccccc2c2nnc(SCc3[nH]c(=O)[nH]c3C(=O)CCCCC(=O)OCC)nc21 | 59.4% (active) |
| O=C(O)CC1S/C(=N\N=C/c2ccccc2O)N(c2ccc(O)cc2)C1=O (stereo unspecified) | 1.65% |
| Nc1nc2n(n1)C(c1ccco1)CC(c1ccc(Cl)c(Cl)c1)N2 (stereo unspecified) | 6.57% (active) |
| Cc1ccc(C2CC(c3cccc(C)c3)n3nc(N)nc3N2)cc1 (stereo unspecified) | -1.41% |
| NC(=O)c1ccsc1NC(=O)COC(=O)Cc1n[nH]c(=O)c2ccccc12 | 1.63% |
| COc1ccc(S(=O)(=O)N2CCCCC2)cc1NC(=O)COc1ccccc1 | 0.41% |
| CCCn1c(N)c(C(=O)CSc2nnc3n2CCCCC3)c(=O)[nH]c1=O | 6.59% |
